# Assay results: PubChem BioAssay (Tox21)
# Where “and” joins values, the source holds several entries; their conditions need not be identical. Equal entries are not always repeated. Records with an inconclusive call do not appear. Where a call stands in place of a potency, no number is given. Calls of active or inactive are those of the source. Unless noted, calls come from the whole dose curve; as a rule, active = well fitted curve in the direction sought with a large enough effect in the repeat runs; inconclusive = weak or mixed curves; inactive = no such curve, though single readings can be large; an effect the other way counts as inactive or inconclusive.
# How the values were obtained:
# [1] = qHTS assay to test for compound auto fluorescence at 535 nm (green) in HEK293 cells (AID 720680)
# [2] = qHTS assay to test for compound auto fluorescence at 460 nm (blue) in HEK293 cell free culture (AID 720681)
# Summary of the method: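 Test compounds were pinned into cell-free culture medium (DMEM with 10% FBS) and fluorescence was read directly at Ex/Em 405/460 nm. Signals were expressed as fluorescence equivalents of triamterene, with DMSO vehicle as control.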
# [3] = qHTS assay to test for compound auto fluorescence at 535 nm (green) in HEK293 cell free culture (AID 720682)
# Summary of the method: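 Green-channel intensity (Ex/Em 485/535 nm) was recorded from compound-treated wells containing only DMEM with 10% FBS. Fluorescein provided the equivalency standard.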
# [4] = qHTS assay to test for compound auto fluorescence at 590 nm (red) in HEK293 cell free culture (AID 720683)
# Summary of the method: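 Tox21 10K library compounds were pinned into cell-free DMEM with 10% FBS and fluorescence was read at excitation 540 nm. Activity is expressed as Rose Bengal sodium equivalency.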
# [5] = qHTS assay to test for compound auto fluorescence at 590 nm (red) in HepG2 cell free culture (AID 720684)
# Summary of the method: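 Measured in medium alone (MEM containing 10% FBS) following pintool addition of compound; emission at 590 nm with 540 nm excitation, referenced to Rose Bengal sodium.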
# [6] = qHTS assay to test for compound auto fluorescence at 460 nm (blue) in HepG2 cell free culture (AID 720685)
# Summary of the method: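 Compound (23 nL) or DMSO pinned into cell-free MEM with 10% FBS; blue fluorescence read at 405/460 nm excitation/emission, expressed as auto-fluorescence equivalency to triamterene.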
# [7] = qHTS assay to test for compound auto fluorescence at 535 nm (green) in HepG2 cell free culture (AID 720686)
# [8] = biological target: Glucocorticoid receptor (Homo sapiens) (UniProt P04150); assay: qHTS assay to identify small molecule agonists of the glucocorticoid receptor (GR) signaling pathway (AID 720691; active = well fitted activation curve with a large enough effect in the signal ratio in the repeat runs, not every such curve was filed as active; the % refers to the signal ratio)
# Summary of the method: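 qHTS in GR-bla HeLa cells: 4 h settling at 37 C/5% CO2, 18 h compound incubation at 37 C, 2 h LiveBLAzer B/G FRET substrate at room temperature, fluorescence intensity measured.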
# [9] = biological target: Glucocorticoid receptor (Homo sapiens) (UniProt P04150); assay: qHTS assay to identify small molecule antagonists of the glucocorticoid receptor (GR) signaling pathway (AID 720692; active = well fitted inhibition curve with a large enough effect in the signal ratio in the repeat runs, not every such curve was filed as active; the % refers to the signal ratio)
# Summary of the method: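 Inhibition of glucocorticoid signalling is measured in HeLa cells with a GRE-controlled beta-lactamase reporter; cells are co-treated with compound and 5 nM dexamethasone (final) for 18 h before FRET substrate readout.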
# [10] = qHTS assay to identify small molecule antagonists of the glucocorticoid receptor (GR) signaling pathway - cell viability counter screen (AID 720693); note: nearly all actives have a fitted effect of over 55% in size
# [11] = qHTS assay for identifying genotoxic compounds that show differential cytotoxicity against isogenic chicken DT40 cell lines with known DNA damage response pathways - wild type cell line (AID 743012); note: nearly all actives have a fitted effect of over 60% in size; note: potency is the fitted concentration of half-maximal effect
# Summary of the method: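 First, wild type DT40 cells were plated at 300 per well and equilibrated about 0.5 h at 37 C/5% CO2. Next, compounds in DMSO were added and exposure lasted 40 h. Finally, CellTiter-Glo was added for 30 min at room temperature and luminescence recorded.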
# [12] = qHTS assay for identifying genotoxic compounds that show differential cytotoxicity against isogenic chicken DT40 cell lines with known DNA damage response pathways - Rad54/Ku70 mutant cell line (AID 743015); note: nearly all actives have a fitted effect of over 60% in size
# [13] = qHTS assay to identify small molecule antagonists of the androgen receptor (AR) signaling pathway - cell viability counter screen (AID 743033; note: nearly all actives have a fitted effect of over 45% in size)
# [14] = qHTS assay to identify small molecule antagonists of the androgen receptor (AR) signaling pathway using the MDA cell line - cell viability counter screen (AID 743041; note: nearly all actives have a fitted effect of over 45% in size)
# Summary of the method: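 Viability counter screen run alongside the AR antagonist reporter: cells seeded 5 h before compound, R1881 added, 16 h incubation at 37C without CO2, fluorescent CellTiter-Fluor signal quantified.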
# [15] = qHTS assay for identifying genotoxic compounds that show differential cytotoxicity against isogenic chicken DT40 cell lines with known DNA damage response pathways - Rev3 mutant cell line (AID 743014); note: nearly all actives have a fitted effect of over 55% in size; note: potency is the fitted concentration of half-maximal effect
# [16] = biological target: Androgen receptor (Homo sapiens) (UniProt P10275); assay: qHTS assay to identify small molecule antagonists of the androgen receptor (AR) signaling pathway (AID 743035; active = well fitted inhibition curve with a large enough effect in the signal ratio in the repeat runs, not every such curve was filed as active; the % refers to the signal ratio)
# Summary of the method: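 Beta-lactamase FRET read (2 h RT incubation with LiveBLAzer B/G) following 16 h of compound plus R1881 treatment of AR-UAS-bla HEK293 cells, which had been pre-incubated 4 h at 37C.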
# [17] = biological target: Androgen receptor (Homo sapiens) (UniProt P10275); assay: qHTS assay to identify small molecule agonists of the androgen receptor (AR) signaling pathway (AID 743036; active = well fitted activation curve with a large enough effect in the signal ratio in the repeat runs, with a control signal flat, not every such curve was filed as active; the % refers to the signal ratio)
# Summary of the method: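 Cell-based FRET reporter assay: HEK293 line with a UAS-beta-lactamase construct, compounds added in DMSO, 16 h exposure at 37C, then 2 h substrate step at room temperature and fluorescence intensity read.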
# [18] = biological target: Androgen receptor (Homo sapiens) (UniProt P10275); assay: qHTS assay to identify small molecule agonists of the androgen receptor (AR) signaling pathway using the MDA cell line (AID 743040; note: nearly all actives have a fitted effect of over 20% in size)
# Summary of the method: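 Luminescence from ONE-Glo, read after 30 min at room temperature, reflects MMTV-driven luciferase in MDA-kb2 cells (AR- and GR-responsive). Treatment lasted 16 h at 37C, 0% CO2.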
# [19] = biological target: Androgen receptor (Homo sapiens) (UniProt P10275); assay: qHTS assay to identify small molecule antagonists of the androgen receptor (AR) signaling pathway using the MDA cell line (AID 743042; note: nearly all actives have a fitted effect of over 55% in size)
# Summary of the method: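 MDA-kb2 cells (human breast carcinoma, stably carrying an MMTV-luciferase reporter responsive to AR and GR) were plated at 3,000 cells/well and preincubated 5 hr at 37C, then given compound plus R1881 agonist for 16 h. ONE-Glo luminescence was read.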
# Androgen receptor (Homo sapiens), sequence (P10275 whole entry, looked up): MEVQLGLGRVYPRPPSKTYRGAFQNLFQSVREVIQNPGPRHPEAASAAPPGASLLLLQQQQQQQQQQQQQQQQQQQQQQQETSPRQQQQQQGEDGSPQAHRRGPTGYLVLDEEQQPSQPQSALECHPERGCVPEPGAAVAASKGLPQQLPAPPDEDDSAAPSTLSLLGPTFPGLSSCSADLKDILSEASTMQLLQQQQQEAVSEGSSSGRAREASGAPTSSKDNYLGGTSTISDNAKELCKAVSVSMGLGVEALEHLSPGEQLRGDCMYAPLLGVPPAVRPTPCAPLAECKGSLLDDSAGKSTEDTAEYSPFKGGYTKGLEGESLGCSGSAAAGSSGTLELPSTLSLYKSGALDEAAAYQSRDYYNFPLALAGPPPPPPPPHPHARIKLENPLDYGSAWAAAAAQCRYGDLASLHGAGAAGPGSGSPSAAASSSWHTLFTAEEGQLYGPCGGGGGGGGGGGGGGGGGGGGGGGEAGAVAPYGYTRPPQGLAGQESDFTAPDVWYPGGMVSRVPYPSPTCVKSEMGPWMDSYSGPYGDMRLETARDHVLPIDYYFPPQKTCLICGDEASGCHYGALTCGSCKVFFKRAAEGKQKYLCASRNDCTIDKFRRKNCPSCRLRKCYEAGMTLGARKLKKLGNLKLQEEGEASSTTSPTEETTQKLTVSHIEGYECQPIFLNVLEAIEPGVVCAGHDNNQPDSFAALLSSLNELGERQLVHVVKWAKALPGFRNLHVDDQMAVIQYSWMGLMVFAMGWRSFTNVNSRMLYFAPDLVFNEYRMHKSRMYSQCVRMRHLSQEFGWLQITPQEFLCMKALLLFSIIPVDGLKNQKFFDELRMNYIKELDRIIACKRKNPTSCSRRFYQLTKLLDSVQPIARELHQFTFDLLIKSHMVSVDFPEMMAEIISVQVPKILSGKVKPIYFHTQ
# Glucocorticoid receptor (Homo sapiens), sequence (P04150 whole entry, looked up): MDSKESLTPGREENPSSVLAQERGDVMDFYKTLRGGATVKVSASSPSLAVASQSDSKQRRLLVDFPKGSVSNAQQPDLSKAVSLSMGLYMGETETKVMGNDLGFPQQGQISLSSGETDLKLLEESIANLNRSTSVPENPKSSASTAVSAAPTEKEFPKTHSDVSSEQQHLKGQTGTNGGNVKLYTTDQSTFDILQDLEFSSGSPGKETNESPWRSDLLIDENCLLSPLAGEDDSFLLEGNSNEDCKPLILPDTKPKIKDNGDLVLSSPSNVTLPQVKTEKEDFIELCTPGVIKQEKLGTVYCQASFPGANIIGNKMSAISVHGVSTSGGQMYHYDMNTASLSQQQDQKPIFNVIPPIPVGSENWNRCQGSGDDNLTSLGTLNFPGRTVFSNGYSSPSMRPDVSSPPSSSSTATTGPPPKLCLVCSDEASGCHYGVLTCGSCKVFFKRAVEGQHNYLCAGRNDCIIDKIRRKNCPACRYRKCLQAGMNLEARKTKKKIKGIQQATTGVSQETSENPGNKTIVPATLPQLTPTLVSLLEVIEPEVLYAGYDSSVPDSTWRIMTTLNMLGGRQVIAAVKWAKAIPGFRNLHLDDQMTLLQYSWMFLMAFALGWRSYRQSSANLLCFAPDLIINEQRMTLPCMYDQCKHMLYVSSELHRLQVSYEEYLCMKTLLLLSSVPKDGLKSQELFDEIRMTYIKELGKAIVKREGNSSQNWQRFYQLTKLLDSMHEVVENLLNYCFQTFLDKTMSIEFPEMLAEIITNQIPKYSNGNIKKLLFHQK
Compound,Potency [1],outcome [2],Potency [3],Potency [4],Potency [5],outcome [6],Potency [7],Potency [8],Potency [9],Potency [10],Potency [11],Potency [12],Potency [13],Potency [14],Potency [15],Potency [16],outcome [17],Potency [18],Potency [19]
COC(=O)CCC(=O)OC,inactive,inactive,inactive,inactive,inactive,inactive,inactive,inactive,inactive,inactive,inactive,inactive,inactive,inactive,,,,,
CCC(C)CO (centres undefined),inactive,inactive,inactive,inactive,inactive,inactive,inactive,inactive,inactive,,inactive,,inactive,inactive,,,,,
CC(C)CC(C)(O)C#CC(C)(O)CC(C)C (centres undefined),inactive,inactive,inactive,inactive,inactive,inactive,inactive,inactive,inactive,,inactive,,inactive,inactive,54.5 µM (active),,,,
O=C(c1ccccc1)c1ccccc1O,inactive,inactive,inactive,inactive,inactive,inactive,inactive,inactive,inactive,,inactive,inactive,inactive,inactive,inactive,inactive,inactive,inactive,inactive
CCC(C)(O)CCCC(C)C (centres undefined),inactive,inactive,inactive,inactive,inactive,inactive,inactive,inactive,inactive,,inactive,inactive,inactive,inactive,inactive,,,,
CC(=O)c1ccccn1,inactive,inactive,inactive,inactive,inactive,inactive,inactive,,,,,,inactive,inactive,,,,,
Cc1ccc(C)c(O)c1C,inactive,inactive,inactive,inactive,inactive,inactive,inactive,inactive,inactive,inactive,inactive,,inactive,inactive,inactive,inactive,inactive,inactive,inactive
Cc1c(C(N)=O)cc([N+](=O)[O-])cc1[N+](=O)[O-],inactive,inactive,inactive,inactive,inactive,inactive,inactive,inactive,inactive,inactive,inactive,inactive,inactive,inactive,,,,,
CCC(C)c1ccccc1O (centres undefined),inactive,inactive,inactive,inactive,inactive,inactive,inactive,inactive,inactive,inactive,inactive,,inactive,inactive,inactive,,,,
Cc1[nH]c(=O)c(C#N)cc1-c1ccncc1,inactive,inactive,inactive,inactive,inactive,inactive,inactive,,,inactive,inactive,inactive,inactive,inactive,inactive,,,,
CCOCCOCCO,inactive,inactive,inactive,inactive,inactive,inactive,inactive,inactive,inactive,,inactive,inactive,inactive,inactive,,inactive,inactive,inactive,inactive
C#C[C@]1(O)CC[C@H]2[C@@H]3CCc4cc(OC)ccc4[C@H]3CC[C@@]21C,inactive,inactive,inactive,inactive,inactive,inactive,inactive,inactive,,,5.31 µM (active) and 3.86 µM (active),,inactive,inactive,,,,,
CCCCC(CC)COP(=O)(OCC(CC)CCCC)OCC(CC)CCCC (centres undefined),inactive,inactive,inactive,inactive,inactive,inactive,inactive,inactive,inactive,,inactive,,inactive,inactive,inactive,,,,
COc1c(Cl)c(Cl)c(Cl)c(Cl)c1Cl,inactive,inactive,inactive,inactive,inactive,inactive,inactive,inactive,inactive,inactive,inactive,,inactive,inactive,inactive,,,,
